Bioassay records: PubChem BioAssay, several laboratories
Platelet DG rel = modulates dense granule release in human platelets | 300,000 tested, 0.22% active | inhibition, %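 (compounds screened at 7.5 µM in platelet-rich plasma)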 | human platelet-rich plasma, SFLLRN dense granule ATP release, luminescence;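 active = mean replicate score, as percent of positive control, at or above 50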
AI-2 QS mod = modulators of Vibrio harveyi AI-2 quorum sensing system; Vibrio harveyi JMH597 AI-2 luminescence/OD600 ratio, 9 h; stronger effect = lower value; strain lacks LuxN and CqsS sensors; 0 = neutral-control median; activity change, % at 7.5 µM; 300,000 tested, 0.4% active; AID 2094; in the data active = activity change below about -75%, passing the limit was not always enough;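 also: luminescence divided by OD600 gain over 9 h not by final OD600 alone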
CHT PAM = allosterically activates the human high affinity choline transporter; 310,000 tested, 0.49% active; B-score at 10 µM; CHT-expressing cells, membrane potential dye, choline EC20; stronger effect = higher value; LV-AA mutant CHT in HEK293 cells; AID 488977; Q9GZV3;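 active = initial fluorescence not abnormally high and integrated response B-score, plate-corrected, over 3 SD above library mean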
HIF act = HIF pathway transcriptional activation; U2OS HRE-luciferase reporter, luminescence; normalized: DMSO 0%, desferrioxamine 100%; 300,000 tested, 0.32% active; activation, % at 7.5 µM (by protocol); AID 1910;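 active = mean activation of at least 10% of the iron chelator positive control signal, with at least half of replicates also reaching 10%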
VLA-4 inh = inhibition in a human VLA-4 binding assay; P13612; VLA-4 expressing cells, ligand binding flow cytometry; inhibition, % (about 7 µM as worked out from the volumes in the protocol); 330,000 tested, 0.2% active; in the data active = inhibition above about 50%
Target sequence (P13612 whole entry, looked up): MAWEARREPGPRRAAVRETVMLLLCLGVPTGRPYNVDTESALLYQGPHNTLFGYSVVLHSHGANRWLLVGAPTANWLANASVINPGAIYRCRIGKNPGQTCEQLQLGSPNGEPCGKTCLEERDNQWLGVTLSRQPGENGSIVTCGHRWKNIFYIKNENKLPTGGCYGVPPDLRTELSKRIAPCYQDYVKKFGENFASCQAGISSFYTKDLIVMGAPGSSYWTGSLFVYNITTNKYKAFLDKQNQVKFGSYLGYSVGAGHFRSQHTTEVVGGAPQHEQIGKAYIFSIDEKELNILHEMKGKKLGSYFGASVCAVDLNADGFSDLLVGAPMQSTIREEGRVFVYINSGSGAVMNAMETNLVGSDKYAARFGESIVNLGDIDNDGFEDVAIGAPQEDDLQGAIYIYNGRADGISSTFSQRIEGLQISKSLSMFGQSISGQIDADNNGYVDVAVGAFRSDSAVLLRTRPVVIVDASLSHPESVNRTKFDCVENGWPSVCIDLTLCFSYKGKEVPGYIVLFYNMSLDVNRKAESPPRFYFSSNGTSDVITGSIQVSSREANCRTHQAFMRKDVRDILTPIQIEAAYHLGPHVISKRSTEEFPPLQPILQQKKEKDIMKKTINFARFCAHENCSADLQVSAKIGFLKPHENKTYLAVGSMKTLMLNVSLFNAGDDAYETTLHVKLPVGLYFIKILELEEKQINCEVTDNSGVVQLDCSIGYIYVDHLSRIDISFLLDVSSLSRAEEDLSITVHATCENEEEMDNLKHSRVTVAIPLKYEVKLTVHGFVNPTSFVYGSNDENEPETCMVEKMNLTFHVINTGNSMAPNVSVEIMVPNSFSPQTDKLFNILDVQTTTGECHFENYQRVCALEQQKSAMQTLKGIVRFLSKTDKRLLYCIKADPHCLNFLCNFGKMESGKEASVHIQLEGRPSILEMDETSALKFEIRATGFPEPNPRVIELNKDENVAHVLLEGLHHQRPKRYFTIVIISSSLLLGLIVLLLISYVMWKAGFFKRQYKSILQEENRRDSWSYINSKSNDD
CHT inh = inhibitors of human choline transporter CHT; Q9GZV3; CHT-expressing cells, membrane potential dye, choline response; stronger effect = lower value; B-score at 10 µM; 310,000 tested, 0.86% active;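 active = B-score over 3 SD under the library average, and starting fluorescence ratio not unusually high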;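 also: choline stimulus applied at its EC90 after an EC20 pre-addition; B-score computed on integrated fluorescence ratio after choline addition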
VLA-4 mod pick = human VLA-4 allosteric modulation in cherry picked compounds; U937 cells, HUTS-21 LIBS mAb binding, flow cytometry; LDV ligand present at threefold Kd; inhibition, % at 6.7 µM; AID 2813; 1,300 tested, 2% active; shares compounds with VLA-4 inh; in the data active = inhibition above about 40%
A number is an active result; – = inactive; ? = inconclusive; · = not tested or not shown. Shown are actives, neighbours in structure and some others; about 2.2% of the full set was active somewhere.

SMILES	Platelet DG rel	AI-2 QS mod	CHT PAM	HIF act	VLA-4 inh	CHT inh	VLA-4 mod pick
COc1ccccc1Nc1nc2ccc(C)cc2cc1C#N	–	–	–	–	108	–	–
Cc1ccc(S(=O)(=O)NCCCNc2ccc([N+](=O)[O-])cc2)cc1	–	–	–	–	–	–	·
CCn1c(Cc2ccccc2)nnc1SCc1ccc([N+](=O)[O-])cc1	–	–	–	–	–	–	·
C/C(=N\NC(=O)c1ccccc1)c1ccc2c(c1)OCO2	–	–	–	–	71	–	–
Cc1ccccc1C(=O)N1CCCC(CCC(=O)N2CCN(c3ccccn3)CC2)C1 (centres undefined)	–	–	–	–	–	–	·
N/C(=N\OC(=O)COc1ccc([N+](=O)[O-])cc1)c1cccnc1	–	–	–	–	–	–	·
O=C(NCCn1cccn1)c1ccc(OC2CCN(CCc3ccccc3)CC2)cc1	–	–	–	–	–	–	·
COc1ccccc1N1CCN(S(=O)(=O)CCNC(=O)c2ccc(Br)o2)CC1	–	–	–	–	–	–	·
COc1cc(C)nc(NS(=O)(=O)c2ccccc2Cl)n1	–	–	–	–	–	–	–
COC(=O)[C@]1(Cc2ccccc2)N[C@H](CN(C)S(=O)(=O)c2ccc(-c3ccccc3)cc2)[C@@H]2C(=O)N(Cc3ccccc3)C(=O)[C@@H]21	·	·	·	·	–	·	–
Cc1cc(OCC(=O)OCC(=O)N(C)Cc2ccccc2C)ccc1Cl	·	·	·	·	–	·	·
O=C(Nc1cccc(N2C(=O)C=CC2=O)c1)c1cccs1	–	?	–	–	–	–	·
CCN(CC)c1ccc2c(C)c(Cl)c(=O)oc2c1	–	–	–	–	–	–	·
O=Cc1cc(N=Nc2cccc(C(=O)O)c2)ccc1O	–	–	–	–	–	–	·
CCOc1ccc(CNC(=S)Nc2ccccc2)cc1Cl	–	–	–	–	–	–	·
COc1ccccc1-c1nc2ccc(Cl)cc2c(=O)n1O	·	–	–	–	–	–	–
COC(=O)c1ccc(C)c(NC(=O)c2ccc(Cl)c([N+](=O)[O-])c2)c1	–	–	–	–	54	–	–
COc1cc(C(=O)NCCC2=CCCCC2)ccc1OCc1c(C)noc1C	·	·	·	·	–	·	·
COc1ccc(OC)c(N(CC(=O)Nc2cccnc2)S(=O)(=O)c2ccccc2)c1	–	–	–	–	63.1	–	–
N#CCCN(C(=O)COC(=O)CCc1nc2ccccc2c(=O)[nH]1)c1ccccc1F	·	·	·	·	51.3	·	–
N#Cc1c(-c2ccc(Cl)cc2Cl)nc2n(c1=O)CCS2	–	–	–	–	92	–	–
Cc1ccccc1C(=O)NCC(=O)Nc1ccc(C)c(S(=O)(=O)N2CCCCCC2)c1	–	–	–	–	–	–	·
O=C(COC(=O)c1ccccn1)NCCc1ccc(Cl)cc1	·	·	·	·	–	·	·
Cc1ccc2c([N+](=O)[O-])cccc2n1	–	–	–	–	–	–	·
NC(=O)[C@H]1CC2(CC(c3cccc(NC(=O)[C@H]4CCC(=O)N4)c3)=NO2)CN1C(=O)c1ccccc1 (some centres undefined)	–	–	–	–	51.5	–	–
SMILES	Platelet DG rel	AI-2 QS mod	CHT PAM	HIF act	VLA-4 inh	CHT inh	VLA-4 mod pick
O=C(CC1C(=O)NCCN1C(=O)c1ccc([N+](=O)[O-])cc1)Nc1ccc(F)cc1 (centres undefined)	–	–	–	–	–	–	·
Cc1ccccc1Nc1nc(N)nc(-c2oc3ccccc3c2C)n1	–	–	–	–	–	–	·
CCc1ccc([C@H]2C(C(=O)O)=C[C@@H](C(C)(C)C)N2S(=O)(=O)c2ccc(C)cc2)cc1	·	·	·	·	–	·	–
CCOCCCNC(=O)C1CCN(S(=O)(=O)c2ccc3nc4c(c(C(=O)O)c3c2)CCCCC4)CC1	–	–	–	–	–	–	·
CC(C)(C)c1csc(NC(=O)CSc2nc3ccccc3c(=O)[nH]2)n1	–	–	–	–	–	–	·
CCn1cc(C(=O)OCC(=O)N(C)Cc2ccccc2)c(=O)c2ccc(C)nc21	–	–	–	–	–	–	·
CC(=O)N1CCC(N(CCN2CCOCC2)C(=S)Nc2ccc(C)c(C)c2)CC1	–	–	–	–	–	–	·
